# Only a sample is shown.
# aSyn UTR act: Activators working through SNCA 5'UTR binding (MLPCN). alpha-synuclein 5'UTR reporter, activators screen. activity score, % (tested at 7.5 µM), hits read low. 7.1% of 300,000 active; in the data active = activity score below about -60%
# * hit, by the source's call.
SMILES,aSyn UTR act
COc1ccc(NC(=O)Nc2nnc(-c3cccs3)s2)cc1,-112.8*
COc1ccc2nc(SCC(=O)NC3CC3)c(C#N)cc2c1,-68.3*
COc1ccc(-c2cc(=O)c3ccccc3s2)cc1,-248.0*
Cc1cccn2c(=O)c3cc(C(=O)NCc4ccco4)c(=N)n(C4CCCCC4)c3nc12,-68.7*
Cc1oc2c(c1C(=O)c1ccccc1)C(=O)C(=O)c1ccccc1-2,126.8
COc1ccc(Cc2nc3ccc(C(=O)NCC(C)(C)OC)cc3o2)cc1,-116.0*
CC(=O)c1sc2nc(-c3ccco3)ccc2c1N,-81.2*
O=C(NCCc1ccc(F)cc1)c1ccc([N+](=O)[O-])cc1,-77.5*
O=C(Nc1ccc(CN2CCCCC2)cc1)c1cccc(Br)c1,-71.9*
O=C(NCCc1c[nH]c2ccccc12)c1ccc(Cl)cc1,-220.7*
CCc1ccc(C(=O)NCc2cccs2)s1,-62.6*
CCS(=O)(=O)c1ccc2oc(Nc3ccccc3Br)nc2c1,-108.4*
COc1ccc(C(=O)COC(=O)c2ccn(C)n2)cc1,-82.8*
O=C(Nc1ccc2c(c1)OCO2)c1cncc(Br)c1,-191.5*
Cc1ccc(N2C(=O)CC(Sc3nc(C)cc(C)n3)C2=O)cc1 (stereo unspecified),-62.7*
O=C(Cc1cccs1)Nc1cccc(-c2nc3cc4ccccc4cc3[nH]2)c1,-92.5*
CCOC(=O)CNC(=O)c1cc(-c2ccccn2)nc2c(C)c(Cl)ccc12,-65.6*
O=C(/C=C/c1ccc2c(c1)OCO2)c1ccccn1,-140.3*
COc1ccc(C(C(=O)NC2CCCCC2)N(C(=O)CCl)c2cccc(Cl)c2)cc1 (stereo unspecified),-74.3*
O=C(NCCSc1ccccc1)c1cncc(Br)c1,-132.2*
Cc1ccc(-n2nnc3ccccc3c2=O)cc1C,-149.7*
COc1ccc(Cc2nc3ccc(C(=O)NCc4cc(C)no4)cc3o2)cc1,-103.8*
CC(=O)O[C@@]12CO[C@@H]1C[C@H](O)[C@@]1(C)C(=O)[C@H](O)C3=C(C)[C@@H](OC(=O)[C@H](O)[C@@H](NC(=O)OC(C)(C)C)c4ccccc4)C[C@](O)([C@@H](OC(=O)c4ccccc4)[C@H]21)C3(C)C,71.8
Cc1nc2ccc(CN(C)c3ccc(C(=O)N[C@@H](CCC(=O)O)C(=O)O)s3)cc2c(=O)[nH]1,103.1
c1ccc2c(-c3nc(-c4ccncc4)no3)cccc2c1,-271.7*
SMILES,aSyn UTR act
O=S1(=O)C=C(N2CCOCC2)c2ccccc21,-69.8*
CCc1ccc(OC(=O)Nc2ccccc2)cc1,-159.5*
O=c1cc(Cl)[nH]c(=O)n1Cc1ccc(F)cc1,-86.9*
O=C(N/N=C/c1ccccc1[N+](=O)[O-])C(=O)N1CCCC1,-71.7*
O=C(N/N=C/c1cccs1)c1cccc(NC(=O)c2ccc(Cl)cc2)c1,59.0
Cc1ccc(Cn2cccc(-c3nc4ccccc4s3)c2=O)cc1,-194.1*
O=C(Nc1cccc(-c2ccc(N3CCOCC3)nn2)c1)c1ccccc1,-79.8*
S=C(Nc1cc(Cl)cc(Cl)c1)NC1CCN(Cc2ccccc2)CC1,72.0
COc1cc(C)ccc1OCCOc1ccccc1Cl,-208.0*
C/C(Cl)=C/CSc1nn2c(=O)c3ccccc3nc2s1,-99.9*
CCCCCCCCCCn1ccc(=N)cc1,106.5
CCn1ncc(Br)c1C(=O)Nc1ccc2c(c1)OCCO2,-93.6*
O=C(C#Cc1ccccc1)NCc1ccccc1F,-69.6*
CCOC(=O)c1c(C)nn(-c2ccc(NC(=O)/C=C/C(=O)O)cc2)c1C,92.4
Nc1ccc2oc(-c3ccccn3)nc2c1,-133.5*
COc1cccc(C(=O)Nc2ccc(-c3nc4ccccc4o3)c(O)c2)c1,-115.3*
COc1cccc(N=CC=C2OC(C)(C)C(C)(C)O2)c1,-98.6*
O=C(CCc1ccccc1)NNc1cc(N2CCCCC2)nc(N2CCCCC2)n1,82.4
C=CCn1c(C)csc1=Nc1ccc(C(C)=O)cc1,-98.9*
CC(C)CC(=O)NC(=S)Nc1sc2c(c1C(N)=O)CCC2,-99.6*
CCOc1cc(NC(=S)N2CCC(C(N)=O)CC2)c(C(=O)OC)cc1OCC,31.9
CSc1cccc(NC(=O)c2cnn3ccccc23)c1,-99.9*
CN1C(=O)/C(=C2\SC(N3CCCCCC3)=NC2=O)c2ccccc21,-153.2*
O=C(O)c1ccc(N=NN2CCCCCC2)cc1,-167.5*
Cc1nc2ccccn2c1C(=O)/C=C/c1ccc(F)cc1,-83.4*
SMILES,aSyn UTR act
COc1ccc(-n2c(C)cc(/C=C3\C(=O)NN(c4ccccc4)C3=O)c2C)cc1,-113.1*
Clc1ccc(C2=NNC(=NCC3CCCO3)SC2)cc1 (stereo unspecified),-73.1*
O=C(NCCc1c[nH]c2ccccc12)c1ccc(F)cc1F,-144.6*
O=C(CCS(=O)(=O)c1ccc(Br)cc1)Nc1ccc2c(c1)OCO2,-64.1*
Nc1nc(COc2ccccc2)cs1,-67.2*
CCN(CC(=O)NCc1ccc(F)cc1)C(=O)c1ccc(COc2ccccc2)cc1,-67.4*
COc1ccc(-n2nc(C(=O)NCC(=O)N3CCN(c4ccccc4F)CC3)c3ccccc3c2=O)cc1,-119.6*
